This excerpt belongs to a sample that is enriched for hits.
NPSR antagonist – qHTS Assay for Antagonists of the Neuropeptide S Receptor: cAMP Signal Transduction; Q6W5P4; CHO-NPSR cells, cAMP TR-FRET, antagonist mode; Potency, µM (highest dose often 38.3 µM), most hits filed as inhibitors; hit rate 1% among 220,000; note: nearly all actives have a fitted effect of over 50% in size
Target sequence (Q6W5P4 whole entry, looked up): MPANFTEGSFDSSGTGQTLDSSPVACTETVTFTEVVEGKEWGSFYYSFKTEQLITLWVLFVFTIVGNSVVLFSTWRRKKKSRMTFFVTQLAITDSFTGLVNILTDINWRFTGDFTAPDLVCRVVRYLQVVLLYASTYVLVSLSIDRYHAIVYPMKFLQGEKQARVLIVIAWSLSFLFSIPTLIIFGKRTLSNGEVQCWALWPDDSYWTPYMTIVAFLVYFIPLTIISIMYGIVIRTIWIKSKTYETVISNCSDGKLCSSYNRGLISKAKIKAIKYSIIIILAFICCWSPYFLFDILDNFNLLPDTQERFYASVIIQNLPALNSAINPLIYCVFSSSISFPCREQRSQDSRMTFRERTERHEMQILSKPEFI
RXFP1 agonist – qHTS Assay for Agonists of the Relaxin Receptor RXFP1; Relaxin receptor 1 (Homo sapiens), Q9HBX9; HEK293T-RXFP1 cAMP TR-FRET, 30 min; response scale: percent of porcine relaxin response, buffer zero; hit rate 0.3% among 370,000; Potency, µM (highest dose often 57.5 µM), usual class: activators; note: nearly all actives have a fitted effect of over 60% in size
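HEK293 cells stably expressing RXFP1, treated 30 min at 37C with compounds plus PDE4 inhibitor Ro 20174; cAMP measured by HTRF TR-FRET. Normalized to buffer and 29 nM porcine relaxin; EC50 by Hill fit.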
PTHR1 agonist – qHTS for PTHR1 Agonists: Primary Screen. Parathyroid hormone/parathyroid hormone-related peptide receptor (Homo sapiens), Q03431. HEK293 GP2 PTHR1 cells, GloSensor cAMP luminescence, 1 h. Potency, µM (highest dose often 115 µM), hits mostly activators. hit rate 0.075% among 410,000. AID 743266, 2014; note: nearly all actives have a fitted effect of over 55% in size
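HEK-293-derived GP2 cells expressing PTHR1 and a GloSensor cAMP reporter, 3,000/well, plated overnight, given luciferin plus IBMX (each 0.5 mM as added) for 1 h at 37 °C, then compound for 1 h at 37 °C. Luminescence was read after 15 min at room temperature.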
RXFP1 antagonist – qHTS Assay for Antagonists of the Relaxin Receptor RXFP1. Relaxin receptor 1 (Homo sapiens), Q9HBX9. HEK293-RXFP1, relaxin-stimulated cAMP HTRF, 30 min; stronger effect = lower value. activity change, negative = inhibition, % at 57.5 µM. hit rate 0.59% among 350,000;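 active = activity change of -60% or lower, but not beyond a set lower limit; inconclusive = change between -60% and -40%, or beyond the set limit; inactive = change above -40%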
TSHR antag – Antagonists of the Thyroid Stimulating Hormone Receptor: HTS campaign; Thyrotropin receptor (Homo sapiens), P16473; hit rate 0.2% among 330,000; activity change, negative = inhibition, % at 11.5 µM; TSHR-expressing cells, TSH-stimulated cAMP HTRF, 2 h; stronger effect = lower value; AID 504810, 2011;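 active = activity change below a set negative limit, meaning inhibition stronger than a set level, cut at about -70% in these data; inconclusive = activity change between two set negative limits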
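Antagonism was scored as loss of TSH-driven cAMP in TSHR cells, stimulated with 4nM TSH (EC80) for 2 hours at 37 deg C and detected by homogeneous HTRF competition immunoassay.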
TCR act – Activators of T cell receptors: qHTS campaign. primary human leukocytes, anti-CD3, IL-2 HTRF, 48 h. Potency, µM (highest dose often 9.22 µM), most hits filed as activators. 330,000 tested, under 10 active
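Readout: HTRF IL-2, Eu-cryptate/d2 antibody pair, 320nm excitation, 665nm emission. Stimulus: a-CD3 beads, no co-stimulation. Cells: primary human leukocytes. Exposure: 48 hr with compound.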
Numbers stand for hits; n = inactive; u = inconclusive; x = not tested or not shown; [ ] = dose if it differs, or a comment. Unless noted, calls come from the whole dose curve; as a rule, active = well fitted curve in the direction sought with a large enough effect; inconclusive = small, poorly fitted or top-dose-only effect, or another doubt; inactive = no such curve, though single readings can be large; an effect the other way counts as inactive or inconclusive.

SMILES	NPSR antagonist	RXFP1 agonist	PTHR1 agonist	RXFP1 antagonist	TSHR antag	TCR act
Cc1ccc(NC(=O)Cn2ncc3c([nH]c4ccccc43)c2=O)cc1Cl	x	n	n	u	-70	n
COc1ccc(C(C)=O)cc1CN1C(=O)NC2(CCCCCCC2)C1=O	n	n	n	n	n	n
Cc1cccc2sc(N(CCCN(C)C)C(=O)CCc3ccccc3)nc12	n	n	n	-85	n	n
CCc1ccc(NS(=O)(=O)c2cc3[nH]c(=O)c(=O)[nH]c3cc2C)cc1	x	n	n	n	-140.2	n
O=C(CS(=O)(=O)c1ccccc1)c1cc2cc(F)ccc2oc1=O	x	n	n	-72	n	n
CCOC(=O)c1c(-c2cccc([N+](=O)[O-])c2)csc1NC(=O)C1CCCCC1	10µM	n	n	n	n	n
COc1ccc(N2CCN(C(CNC(=O)c3c(F)cccc3F)c3ccc4c(c3)OCO4)CC2)cc1 (centres undefined)	x	n	n	n	x	x
Cc1ccc(Cn2c(C)c3cnn(CC(=O)N4CCN(c5ccc(F)cc5)CC4)c(=O)c3c2C)cc1	x	n	n	n	x	x
COc1ccc(NC(=O)c2sc3nc4c(c(-c5ccc(OC)cc5)c3c2N)C(=O)CC(C)(C)C4)cc1	x	n	n	n	x	x
CCCCNC(=S)N/N=C1\C(=O)c2cccc3cccc1c23	n	n	n	n	n	n
CC(Oc1cccnc1[N+](=O)[O-])C(=O)Nc1cccc(Cl)c1 (centres undefined)	x	n	n	-96.9	n	n
CCOC(=O)c1sc(NC(=O)CCC(=O)O)nc1C	n	n	n	-85	n	n
C=CCn1c(Sc2ncc([N+](=O)[O-])s2)n[nH]c1=O	u	n	n	-80	u	n
COc1ccc(-c2cc(-c3ccc(C)cc3)n[nH]2)c(O)c1	x	n	n	n	n	n
Cc1[nH]nc(-c2ccc(O)c(C)c2O)c1-c1cnn(-c2ccccc2)c1	n	n	n	-87.2	n	n
CCN(CC)c1ccc2nc3ccccc3[n+](CC)c2c1	x	n	n	u	-140	n
O=C(NCCCCCCNC(=O)OCc1ccccc1)OCc1ccccc1	x	x	n	n	x	n
Cc1ccc(/C=C/C(=O)c2ccc(C)cc2)cc1	n	n	n	n	n	n
Cc1cc(-c2ccc(C)c(S(=O)(=O)Nc3cccc(C)n3)c2)on1	x	n	n	n	x	x
Cc1ccc2oc3c(c(=O)c2c1)C(c1cccc(O)c1)N(c1ccccn1)C3=O (centres undefined)	10µM	n	n	u	n	n
O=C(NC1C2CC3CC(C2)CC1C3)c1ccc2c(c1)OCO2 (centres undefined)	x	n	n	n	-126	n
CS(=O)(=O)c1oc(-c2ccc(F)cc2)nc1S(=O)(=O)c1ccc(Cl)cc1	x	n	n	u	x	x
CC(=O)/C=C1/C(=O)Nc2ccccc21	n	n	n	-73.0	n	n
O=C1c2cccnc2C(=O)N1Cc1ccc(S(=O)(=O)NCc2ccco2)cc1	x	u	n	n	n	n
Oc1cccc(/C=N/N(Cc2ccccc2)c2ccccc2)c1	n	n	n	n	n	n
O=C1CC2(CCCCC2)CC(=O)N1CCc1ccccc1	x	x	n	n	x	n
COc1ccc(CC2=CC(=O)c3ccccc3C2=O)cc1	x	n	n	u	-83	n
CCN(CC)S(=O)(=O)c1ccc(Cl)c(NC(=O)CSc2cccc[n+]2[O-])c1	n[7.67 µM]	25µM	n	n	n	n
CC1=CC(=O)C(C(C)C)=C/C1=N/OS(=O)(=O)c1ccccc1	4µM	n	n	u	-98	n
CCOc1cccc2sc(N(Cc3cccnc3)C(=O)c3ccc(C#N)cc3)nc12	x	n	n	n	x	x

Screening results from PubChem BioAssay.
